Source: PubChem BioAssay
HIF-2a inh – HIF-2a inhibition. 786-0 RCC cells HIF-2a reporter, luciferase luminescence, overnight. inhibition, % at 18.8 µM. 0.72% of 360,000 active. AID 624352;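 active = inhibition of the luminescence signal of 40% or more relative to plate controls, in a single-dose primary screen at 18.75 µM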
CF NFkB block – inhibitors of cystic fibrosis induced NF-kB. inhibition, % at 5 µM. 0.86% of 360,000 active. AID 588850. KKLEB NF-kB-GFP reporter, PAF-induced, GFP fluorescence overnight;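 active = at least 50% inhibition at 5 µM, scaled per plate between neutral and stimulator controls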;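 also: PAF is a Pseudomonas aeruginosa culture filtrate used as stimulus; plate controls were PAF-stimulated DMSO wells for no effect and unstimulated DMSO wells for full effect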
Peg3 prom inh-1 – inhibitors of Peg3 promoter. HeLa PEG-Prom luciferase reporter, luminescence, overnight. inhibition, % at 20 µM. 1.7% of 360,000 active;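 active = inhibition of at least 50% at 20 µM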
KKLEB cytotox – counter-screen for CF NF-kB inhibitors: cytotoxicity | 0.36% of 360,000 active | activity change (cytotoxicity), % at 5 µM | KKLEB CF airway cells viability, ATPlite luminescence, overnight; stronger effect = lower value; cells stimulated with P. aeruginosa culture filtrate;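 active = corrected activity change at or below -50% at 5 µM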
CHOP inh – blocks CHOP induction under ER stress; AID 2732; 3.8% of 220,000 active; CHO-K1 CHOP-promoter luciferase, tunicamycin-induced, 15-18 h; inhibition, % at 10 µM;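 active = compounds that reduced the stress-induced luciferase reporter signal by more than about 70% of percent inhibition, limit read from the data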;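 also: 0% = tunicamycin plus vehicle and 100% = wells without tunicamycin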
MITF TRPM1 inh – reduces MITF-dependent TRPM1 promoter luciferase signal. SK-MEL-5 TRPM1 promoter luciferase, 24 h. inhibition, % at 12.5 µM. 0.83% of 330,000 active. AID 488899;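 active = mean inhibition across replicates of 60% or more, whatever share of single replicates reaches that level; inconclusive = some that reach 60%, reason not given; inactive = mean inhibition across replicates below 60%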
Peg3 prom inh-2 – confirmation of Peg3 promoter inhibitors; HeLa PEG-Prom luciferase reporter, luminescence, overnight; inhibition, % at 20 µM; shares compounds with Peg3 prom inh-1; 84% of 1,300 active;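 active = at 20 µM dose, 40% or more inhibition averaged across four replicates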
HIF-2a conf – confirmation of HIF-2a inhibitors; shares compounds with HIF-2a inh; inhibition, % at 18.8 µM; AID 651580; 56% of 1,800 active; 786-0 RCC cells, HIF-2a luciferase reporter luminescence, overnight;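 active = mean inhibition across four replicates of at least 40 percent at the single tested concentration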
HIF-1a counter – inhibits HIF-1a reporter, a counter-screen for HIF-2a inhibitors; shares compounds with HIF-2a inh; MiaPaCa-2 HIF-1a luciferase reporter, desferoxamine, overnight; inhibition, % at 18.8 µM; 72% of 1,800 active;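 active = mean inhibition of the reporter signal across four replicates at the single tested dose of 50% or more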
* hit, by the source's call. In the library only some 4.3% were active in any assay of this set; here they are far more common.

How did COC(=O)C1=C(c2ccc(OC(F)(F)F)cc2)C[C@@H]2CC[C@H]1N2C(=O)NCCCOC(C)C do in these assays?
HIF-2a inh: 8.5; CF NFkB block: -7.6; Peg3 prom inh-1: -0.6; KKLEB cytotox: -3.1; MITF TRPM1 inh: 6.1

What do the screens show for `COc1cccc(C2CC3C(=O)C=CC2N3Cc2ccccc2)c1` (stereo unspecified)?
HIF-2a inh: 47.9*; CF NFkB block: 16.7; Peg3 prom inh-1: 68.2*; KKLEB cytotox: -0.4; CHOP inh: -37.2; MITF TRPM1 inh: 22.9; Peg3 prom inh-2: 70.6*; HIF-2a conf: 57.3*; HIF-1a counter: 47.0

Results for N/C(=N/[N+](=O)[O-])N1CCN(C(=O)Oc2ccc([N+](=O)[O-])cc2)CC1 ?
HIF-2a inh: 10.4; CF NFkB block: 4.3; Peg3 prom inh-1: 1.7; KKLEB cytotox: -13.0; MITF TRPM1 inh: -15.7

How did O=[N+]([O-])c1ccc(Cl)cc1 do in these assays?
HIF-2a inh: -3.6; CF NFkB block: 9.2; Peg3 prom inh-1: 0.3; KKLEB cytotox: 0.4; MITF TRPM1 inh: 11.2

How did CC=CC(C)=CC(C)C(=O)CC(O)CC1CC(=O)NC(=O)C1 (stereo unspecified) do in these assays?
HIF-2a inh: 29.7; CF NFkB block: 26.1; Peg3 prom inh-1: 34.6; KKLEB cytotox: -11.5

How did O=Cc1cn(Cc2cccc(F)c2)c2ccccc12 do in these assays?
HIF-2a inh: 11.9; CF NFkB block: 11.4; Peg3 prom inh-1: 85.2*; KKLEB cytotox: 4.3; CHOP inh: 0.1; MITF TRPM1 inh: 2.4; Peg3 prom inh-2: 65.4*

What do the screens show for `CC(C)(C)n1nnnc1C(CCc1ccccc1)N1CCC(n2c(=O)[nH]c3ccccc32)CC1` (stereo unspecified)?
HIF-2a inh: -27.4; CF NFkB block: -18.8; Peg3 prom inh-1: 83.6*; KKLEB cytotox: -5.4; Peg3 prom inh-2: 82.4*

What do the screens show for `OCCN(CC#CC(O)(c1ccccc1)C1CCCC1)CCO` (stereo unspecified)?
HIF-2a inh: 2.0; CF NFkB block: -3.4; Peg3 prom inh-1: 2.7; KKLEB cytotox: 2.1; CHOP inh: 30.7; MITF TRPM1 inh: -2.7

How did CNCC(O)c1cc(OCc2ccccc2)c(OCc2ccccc2)cc1F (stereo unspecified) do in these assays?
HIF-2a inh: -18.4; CF NFkB block: -9.1; Peg3 prom inh-1: 98.0*; KKLEB cytotox: -8.0; MITF TRPM1 inh: -20.1; Peg3 prom inh-2: 89.4*

What do the screens show for `Cc1ccc(S(=O)(=O)c2nc(-c3ccccc3Cl)oc2N(C)C2CCN(C)CC2)cc1`?
HIF-2a inh: -25.6; CF NFkB block: 40.8; Peg3 prom inh-1: 63.9*; KKLEB cytotox: -20.3; Peg3 prom inh-2: 78.2*

What do the screens show for `O=Cc1cn(Cc2ccc(Br)cc2)c2ccccc12`?
HIF-2a inh: 12.8; CF NFkB block: 13.3; Peg3 prom inh-1: 77.5*; KKLEB cytotox: 7.7; MITF TRPM1 inh: 19.8; Peg3 prom inh-2: 73.9*

Results for O=C1NC(=O)N(Cc2ccccc2)C(=O)/C1=C\C=C\c1ccco1 ?
HIF-2a inh: 45.7*; CF NFkB block: 74.4*; Peg3 prom inh-1: 88.9*; KKLEB cytotox: -50.9*; CHOP inh: 90.9*; MITF TRPM1 inh: 96.3*; Peg3 prom inh-2: 62.5*

Results for C[C@]12CC[C@H]3C(CCC4(O)CC(O)CC[C@]34C=O)C1=CC[C@H]2c1ccc(=O)oc1 (stereo partly specified) ?
HIF-2a inh: 17.9; CF NFkB block: 48.6; Peg3 prom inh-1: 105.2*; KKLEB cytotox: -43.5; MITF TRPM1 inh: inconclusive; Peg3 prom inh-2: 96.9*

How did CCCCCCN=C(C)c1c(O)n(Cc2ccccc2)c(=O)[nH]c1=O do in these assays?
HIF-2a inh: 5.7; CF NFkB block: 19.7; Peg3 prom inh-1: 7.7; KKLEB cytotox: -29.9; CHOP inh: 69.1; MITF TRPM1 inh: 2.3

What do the screens show for `CC/C(=N\N1CCCCCC1)c1c(O)n(-c2ccc(C)cc2)c(=O)[nH]c1=O`?
HIF-2a inh: -4.6; CF NFkB block: 9.2; Peg3 prom inh-1: -14.3; KKLEB cytotox: 2.9; CHOP inh: 23.9; MITF TRPM1 inh: -16.3

Results for COc1ccc(CC2C(=O)NC(C)C(=O)N(C)C3C(=O)N(C)C(Cc4ccc(O)c(c4)Oc4ccc(cc4)C3O)C(=O)NC(C)C(=O)NC(C)C(=O)N2C)cc1 (stereo unspecified) ?
HIF-2a inh: 87.0*; CF NFkB block: 82.1*; Peg3 prom inh-1: 96.0*; KKLEB cytotox: -48.6; MITF TRPM1 inh: 104.2*; Peg3 prom inh-2: 98.4*

What do the screens show for `Cc1c(C(=O)N2CCC3(CC2)OCCO3)sc2ncnc(N3CCN(c4ccccn4)CC3)c12`?
HIF-2a inh: -2.6; CF NFkB block: -6.9; Peg3 prom inh-1: 71.7*; KKLEB cytotox: -4.1; CHOP inh: 17.6; MITF TRPM1 inh: 0.9; Peg3 prom inh-2: 55.6*

What do the screens show for `Nc1ncnc2c1ncn2[C@@H]1O[C@H](COP(=O)(O)CP(=O)(O)OP(=O)(O)O)[C@H](O)C1O` (stereo partly specified)?
CHOP inh: 14.7

How did O=P(O)(Oc1ccccc1)OC(c1ccccc1)C(F)(F)F (stereo unspecified) do in these assays?
HIF-2a inh: 10.1; CF NFkB block: 9.6; Peg3 prom inh-1: -1.1; KKLEB cytotox: -7.1; CHOP inh: 3.2; MITF TRPM1 inh: 6.0

What do the screens show for `Cc1nc(-c2ccc(-c3ccc(C(=O)N4CCc5cc6c(cc54)C4(CCN(C)CC4)CO6)cc3)c(C)c2)no1`?
CHOP inh: 17.1

How did CCOC(=O)[C@]12Cc3cc(Cl)ccc3[C@H]1N(C)C(=O)c1cc(OC)ccc12 do in these assays?
HIF-2a inh: 28.3

How did CCN(CCCl)c1cc(CN(C)C)cc(NC(=O)c2ccc(C(=O)Nc3cc(CN(C)C)cc(N(CC)CCCl)c3)cc2)c1 do in these assays?
HIF-2a inh: 70.0*; CF NFkB block: 79.7*; Peg3 prom inh-1: 101.5*; KKLEB cytotox: -88.9*; MITF TRPM1 inh: 98.0*; Peg3 prom inh-2: 99.3*

How did COCCCNC(=O)c1c(N)n(Cc2ccco2)c2nc3ccccc3nc12 do in these assays?
HIF-2a inh: 8.7; CF NFkB block: -20.2; Peg3 prom inh-1: 11.6; KKLEB cytotox: -6.2; CHOP inh: 5.6
